Records with an inconclusive call do not appear. Active and inactive are the calls of the source. The calls were made as follows, unless noted: active = hit-call score of the fitted dose curve at least 0.9, where 1 is the maximum; inactive = score below 0.9.
Assays:
[1] = ATG_TCF_b_cat_CIS: Attagene CIS-FACTORIAL HepG2 Assay for human T-Cell-Factor with beta-catenin (TCF/b-cat) (AID 2282965); conditions: HepG2 TCF/beta-catenin cis-reporter transcription, actives raise or lower the signal
Summary of the method: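 Endogenous TCF/LEF activity read as reporter transcript level via RT-PCR and capillary electrophoresis fluorescence in transfected HepG2, 24 h exposure; gain or loss of signal fitted against DMSO controls.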

[2] = ATG_TAL_CIS: Attagene CIS-FACTORIAL HepG2 Assay for human TAL Basal Promoter (AID 2282966); conditions: HepG2 Attagene cis-factorial TAL promoter reporter; actives raise or lower the signal;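 also: background control endpoint measuring basal TAL promoter reporter mRNA not a specific factor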
Summary of the method: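 After 24 hours of chemical exposure, transfected HepG2 cells yielded RNA that was converted to 6-FAM-labelled, HpaI-digested reporter fragments for capillary electrophoresis. Values derive from bidirectional fitting against DMSO controls.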

[3] = ATG_TGFb_CIS: Attagene CIS-FACTORIAL HepG2 Assay for human Transforming Growth Factor (TGF) (AID 2282967); conditions: HepG2 Attagene CIS TGFb reporter, mRNA transcription; actives raise or lower the signal
Summary of the method: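 HepG2 cells transiently transfected with cis-promoter-driven multiplexed reporter units; 24 h compound exposure. Reporter mRNA measured by RT-PCR, 6-FAM labeling, HpaI digestion and capillary electrophoresis; bidirectional fit versus DMSO baseline.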

[4] = ATG_VDRE_CIS: Attagene CIS-FACTORIAL HepG2 Assay for human Vitamin D Receptor Element (VDRE) (AID 2282968); conditions: HepG2 VDRE cis-reporter transcription, actives raise or lower the signal
Summary of the method: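 Measures endogenous factor activity through cis-element-driven reporter transcripts in transiently transfected HepG2. Cells are treated 24 h; reporter mRNA is quantified by RT-PCR and capillary electrophoresis; fitting is bidirectional.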

[5] = biological target: Estrogen receptor (Homo sapiens) (UniProt P03372); test: ATG_ERa_TRANS: Attagene TRANS-FACTORIAL HepG2 Assay for human Estrogen Receptor alpha (ERa) (AID 2282970; active = hit-call score of the fitted dose curve at least 0.9, where 1 is the maximum); conditions: HepG2 Attagene TRANS ERa GAL4 reporter, mRNA
Summary of the method: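 Liver-derived HepG2 cells expressing chimeric nuclear receptor-Gal4 proteins from transient transfection were exposed for 24 hours. Gain of reporter mRNA signal versus DMSO, read by capillary electrophoresis of FAM-labelled PCR products, was recorded.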

[6] = biological target: X-box-binding protein 1 (Homo sapiens) (UniProt P17861); test: ATG_Xbp1_CIS: Attagene CIS-FACTORIAL HepG2 Assay for human X-box Binding Protein 1 (XBP1) (AID 2282972); conditions: HepG2 XBP1 cis-element reporter, Attagene multiplex; actives raise or lower the signal
Summary of the method: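 Human hepatoma HepG2, cis-element reporter system, 24 h treatment; mRNA quantified by RT-PCR/CE fluorescence; fit relative to DMSO.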

[7] = biological target: Oxysterols receptor LXR-beta (Homo sapiens) (UniProt P55055); test: ATG_LXRb_TRANS: Attagene TRANS-FACTORIAL HepG2 Assay for human Liver X Receptor beta (LXRb) (AID 2282981; active = hit-call score of the fitted dose curve at least 0.9, where 1 is the maximum); conditions: HepG2 Attagene TRANS GAL4-LXRb reporter, mRNA
Summary of the method: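 After 24 h of chemical treatment, transfected HepG2 cells yield total RNA; reporter cDNA is PCR-amplified, FAM-labelled, HpaI-cut and run on capillary electrophoresis. Signal reflects chimeric LXRb-Gal4 activity on GAL4-UAS reporters.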

[8] = biological target: Hepatocyte nuclear factor 4-alpha (Homo sapiens) (UniProt P41235); test: ATG_HNF4a_TRANS: Attagene TRANS-FACTORIAL HepG2 Assay for human Hepatocyte Nuclear Factor 4 alpha (HNF4a) (AID 2282982; active = hit-call score of the fitted dose curve at least 0.9, where 1 is the maximum); conditions: HepG2 HNF4a transactivation reporter, mRNA readout
Summary of the method: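 Multiplexed reporter assay: transfected HepG2, 24 h exposure, total RNA → oligo(dT) RT → PCR → 6-FAM extension → HpaI digest → CE fluorescence. DMSO = negative control.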

[9] = ATG_M_06_TRANS: Attagene TRANS-FACTORIAL HepG2 Assay for M06 Transcription Factor (Internal Marker) (AID 2282983; active = hit-call score of the fitted dose curve at least 0.9, where 1 is the maximum); conditions: HepG2 Attagene TRANS M06 internal marker reporter
Summary of the method: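 Background control endpoint: reporter mRNA from transiently transfected HepG2 after 24 h dosing, detected by RT-PCR with capillary electrophoresis fluorescence. Analysed for gain versus DMSO.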

[10] = biological target: Nuclear receptor subfamily 4 group A member 2 (Homo sapiens) (UniProt P43354); test: ATG_NURR1_TRANS: Attagene TRANS-FACTORIAL HepG2 Assay for human Nuclear Receptor Related Protein 1 (NURR1) (AID 2282985; active = hit-call score of the fitted dose curve at least 0.9, where 1 is the maximum); conditions: HepG2 Attagene TRANS reporter, mRNA readout
Summary of the method: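 Measures transcriptional activation by an exogenous NR-Gal4 chimera in transfected HepG2 liver cells. After 24 h, reporter RNA is reverse-transcribed, amplified and resolved by capillary electrophoresis; DMSO defines baseline.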

[11] = biological target: Transcriptional activator Myb (Homo sapiens) (UniProt P10242); test: ATG_Myb_CIS: Attagene CIS-FACTORIAL HepG2 Assay for human Myeloblastosis (Myb) Proto-Oncogene Transcription Factor (AID 2282986); conditions: HepG2 Attagene CIS-FACTORIAL Myb reporter transcription; actives raise or lower the signal
Summary of the method: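 HepG2 cells were transiently transfected with cis-regulated multiple reporter transcription units reflecting endogenous Myb activity, then exposed to compound for 24 hours. Reporter mRNA was measured by RT-PCR with capillary electrophoresis; bidirectional fitting versus DMSO baseline.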

[12] = ATG_GAL4_TRANS: Attagene TRANS-FACTORIAL HepG2 Assay for GAL4 (Internal Marker) (AID 2282976; active = hit-call score of the fitted dose curve at least 0.9, where 1 is the maximum); conditions: HepG2 Attagene TRANS GAL4 internal marker reporter
Summary of the method: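 First, HepG2 cells were transfected with reporter units under GAL4-UAS control. Next, they were treated with chemical for 24 h. Finally, RNA was reverse-transcribed, PCR-amplified, FAM-labelled and resolved by capillary electrophoresis, with induction scored against DMSO.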

[13] = biological target: Glucocorticoid receptor (Homo sapiens) (UniProt P04150); test: ATG_GR_TRANS: Attagene TRANS-FACTORIAL HepG2 Assay for human Glucocorticoid Receptor (GR) (AID 2282978; active = hit-call score of the fitted dose curve at least 0.9, where 1 is the maximum;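 also: activators score as hits since higher reporter transcript over DMSO is fitted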); conditions: HepG2 Attagene TRANS GR reporter, mRNA transcription
Summary of the method: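 HepG2 cells transiently transfected with multiplexed reporter units in which chimeric NR-GAL4 proteins drive GAL4-UAS reporters; 24 h compound exposure. Reporter mRNA measured by RT-PCR, 6-FAM labelling, HpaI digestion and capillary electrophoresis; gain-of-signal fitted versus DMSO.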

[14] = biological target: Bile acid receptor (Homo sapiens) (UniProt Q96RI1); test: ATG_FXR_TRANS: Attagene TRANS-FACTORIAL HepG2 Assay for Farnesoid X Receptor (FXR) (AID 2282979; active = hit-call score of the fitted dose curve at least 0.9, where 1 is the maximum;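 also: hits raise reporter mRNA above DMSO so AC50 marks FXR activation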); conditions: HepG2 Attagene TRANS FXR-GAL4 reporter transcription
Summary of the method: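 Transient transfection of HepG2 with multiplexed GAL4-UAS reporter units; exogenous FXR-GAL4 chimera. Dose 24 h → TriZol RNA → oligo(dT) RT → PCR, 6-FAM primer extension, HpaI cut → CE. Gain vs DMSO.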

[15] = biological target: Oxysterols receptor LXR-alpha (Homo sapiens) (UniProt Q13133); test: ATG_LXRa_TRANS: Attagene TRANS-FACTORIAL HepG2 Assay for human Liver X Receptor alpha (LXRa) (AID 2282980; active = hit-call score of the fitted dose curve at least 0.9, where 1 is the maximum); conditions: HepG2 Attagene TRANS reporter, LXRa transactivation
Summary of the method: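 Transfect HepG2 with GAL4-UAS multiplex reporter constructs (TRANS format, chimeric receptor-GAL4); treat 24 h; extract RNA, reverse-transcribe, PCR-amplify, FAM-label, HpaI-digest; resolve fragments by capillary electrophoresis. Upward response vs DMSO.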

[16] = ATG_M_32_TRANS: Attagene TRANS-FACTORIAL HepG2 Assay for M32 Transcription Factor (Internal Marker) (AID 2282984; active = hit-call score of the fitted dose curve at least 0.9, where 1 is the maximum;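 also: transcript level of a background control reporter unit measured by RT-PCR and capillary electrophoresis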); conditions: HepG2 Attagene TRANS M32 internal marker reporter
Summary of the method: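 Cell-based TRANS-format assay in HepG2: exogenous chimeric GAL4 reporter units transiently expressed, compounds applied 24 h. Reporter mRNA detected by RT-PCR plus capillary electrophoresis; this readout is an internal background marker.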

[17] = ATG_M_19_TRANS: Attagene TRANS-FACTORIAL HepG2 Assay for M19 Transcription Factor (Internal Marker) (AID 2282974; active = hit-call score of the fitted dose curve at least 0.9, where 1 is the maximum); conditions: HepG2 Attagene TRANS-FACTORIAL M19 internal marker reporter
Summary of the method: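 HepG2 cells transiently transfected with multiple GAL4-UAS reporter transcription units were exposed to chemicals for 24 h. Reporter mRNA was read by RT-PCR, 6-FAM primer extension, HpaI digestion and capillary electrophoresis; gain of signal fitted relative to DMSO.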

[18] = biological target: Steroid hormone receptor ERR1 (Homo sapiens) (UniProt P11474); test: ATG_ERRa_TRANS: Attagene TRANS-FACTORIAL HepG2 Assay for human Estrogen-Related Receptor alpha (ERRa) (AID 2282971; active = hit-call score of the fitted dose curve at least 0.9, where 1 is the maximum); conditions: HepG2 Attagene TRANS reporter, ERRa transactivation
Summary of the method: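 Reporter transcript induction was quantified by RT-PCR and capillary electrophoresis of FAM-labelled, HpaI-cut products after 24 h treatment of HepG2 cells carrying transiently transfected GAL4-UAS reporter units and an exogenous ERRa-Gal4 fusion; activity scored as increase over DMSO.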

Chain of Transcriptional activator Myb (Homo sapiens) (P10242 whole entry, looked up): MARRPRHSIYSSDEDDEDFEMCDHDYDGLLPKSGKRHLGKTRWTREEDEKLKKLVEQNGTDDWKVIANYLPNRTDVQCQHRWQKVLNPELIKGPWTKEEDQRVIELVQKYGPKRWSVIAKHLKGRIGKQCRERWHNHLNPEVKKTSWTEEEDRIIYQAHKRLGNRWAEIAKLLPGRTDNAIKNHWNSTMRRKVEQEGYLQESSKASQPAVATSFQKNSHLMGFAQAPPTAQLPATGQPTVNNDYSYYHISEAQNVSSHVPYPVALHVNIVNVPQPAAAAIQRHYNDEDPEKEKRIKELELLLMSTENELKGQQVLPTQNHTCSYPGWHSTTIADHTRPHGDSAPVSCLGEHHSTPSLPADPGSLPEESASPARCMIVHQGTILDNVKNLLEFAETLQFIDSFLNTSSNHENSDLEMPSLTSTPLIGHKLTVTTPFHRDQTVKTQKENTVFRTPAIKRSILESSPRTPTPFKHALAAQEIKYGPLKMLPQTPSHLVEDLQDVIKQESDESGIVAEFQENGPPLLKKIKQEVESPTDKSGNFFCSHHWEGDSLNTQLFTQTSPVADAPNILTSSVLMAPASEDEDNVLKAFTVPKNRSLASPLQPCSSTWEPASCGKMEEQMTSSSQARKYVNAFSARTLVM
Chain of X-box-binding protein 1 (Homo sapiens) (P17861 whole entry, looked up): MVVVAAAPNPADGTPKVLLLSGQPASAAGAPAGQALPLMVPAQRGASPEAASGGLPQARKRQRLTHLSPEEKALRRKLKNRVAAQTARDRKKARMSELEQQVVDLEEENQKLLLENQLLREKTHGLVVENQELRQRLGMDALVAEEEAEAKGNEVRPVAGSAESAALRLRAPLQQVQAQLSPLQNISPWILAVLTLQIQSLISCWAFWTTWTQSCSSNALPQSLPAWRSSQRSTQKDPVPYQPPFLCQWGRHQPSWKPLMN
Chain of Nuclear receptor subfamily 4 group A member 2 (Homo sapiens) (P43354 whole entry, looked up, the tested form may be a part): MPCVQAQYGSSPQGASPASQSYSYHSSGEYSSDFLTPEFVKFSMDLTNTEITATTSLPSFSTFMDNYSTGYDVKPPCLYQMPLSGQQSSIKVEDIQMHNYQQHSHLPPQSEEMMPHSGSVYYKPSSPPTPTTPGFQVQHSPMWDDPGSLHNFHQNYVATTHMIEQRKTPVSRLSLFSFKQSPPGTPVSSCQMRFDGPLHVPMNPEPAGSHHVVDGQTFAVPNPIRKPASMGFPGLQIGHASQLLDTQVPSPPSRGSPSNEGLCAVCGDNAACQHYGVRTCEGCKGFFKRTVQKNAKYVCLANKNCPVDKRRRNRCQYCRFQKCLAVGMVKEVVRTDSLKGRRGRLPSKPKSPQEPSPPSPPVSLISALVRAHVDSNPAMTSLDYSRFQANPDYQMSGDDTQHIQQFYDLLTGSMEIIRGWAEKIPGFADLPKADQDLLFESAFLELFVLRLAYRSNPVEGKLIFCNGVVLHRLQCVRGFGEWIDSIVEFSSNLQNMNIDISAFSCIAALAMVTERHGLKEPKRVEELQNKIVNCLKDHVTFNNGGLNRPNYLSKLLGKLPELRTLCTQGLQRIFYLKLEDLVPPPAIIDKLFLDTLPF
Chain of Estrogen receptor (Homo sapiens) (P03372 whole entry, looked up, the tested form may be a part): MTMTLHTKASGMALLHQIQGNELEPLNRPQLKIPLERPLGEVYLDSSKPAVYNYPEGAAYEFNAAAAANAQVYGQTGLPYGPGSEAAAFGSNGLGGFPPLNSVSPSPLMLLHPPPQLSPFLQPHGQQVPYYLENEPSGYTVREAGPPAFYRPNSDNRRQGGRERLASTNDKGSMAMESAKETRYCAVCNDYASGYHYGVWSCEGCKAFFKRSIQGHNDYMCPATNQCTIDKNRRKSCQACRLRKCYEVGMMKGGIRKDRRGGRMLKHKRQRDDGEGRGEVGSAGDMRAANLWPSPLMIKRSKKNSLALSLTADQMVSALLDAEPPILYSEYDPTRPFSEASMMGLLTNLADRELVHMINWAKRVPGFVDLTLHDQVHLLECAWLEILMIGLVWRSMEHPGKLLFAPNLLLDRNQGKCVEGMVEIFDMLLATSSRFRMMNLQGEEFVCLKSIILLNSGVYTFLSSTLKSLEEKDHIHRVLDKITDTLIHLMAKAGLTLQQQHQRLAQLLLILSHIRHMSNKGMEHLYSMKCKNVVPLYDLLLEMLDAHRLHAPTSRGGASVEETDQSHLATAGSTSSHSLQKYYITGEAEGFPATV
Chain of Bile acid receptor (Homo sapiens) (Q96RI1 whole entry, looked up, the tested form may be a part): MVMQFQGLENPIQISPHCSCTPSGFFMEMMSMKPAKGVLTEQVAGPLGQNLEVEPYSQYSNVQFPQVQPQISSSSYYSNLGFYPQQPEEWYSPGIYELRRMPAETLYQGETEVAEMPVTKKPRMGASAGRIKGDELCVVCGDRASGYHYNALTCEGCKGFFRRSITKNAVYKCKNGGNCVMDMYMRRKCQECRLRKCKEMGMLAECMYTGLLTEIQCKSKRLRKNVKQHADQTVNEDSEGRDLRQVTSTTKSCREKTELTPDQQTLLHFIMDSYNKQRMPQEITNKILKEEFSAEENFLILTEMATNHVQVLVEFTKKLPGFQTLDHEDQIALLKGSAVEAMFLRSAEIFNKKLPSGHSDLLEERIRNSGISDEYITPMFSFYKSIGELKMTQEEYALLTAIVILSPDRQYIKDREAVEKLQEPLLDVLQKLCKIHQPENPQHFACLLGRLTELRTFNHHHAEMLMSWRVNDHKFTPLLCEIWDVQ
Chain of Oxysterols receptor LXR-beta (Homo sapiens) (P55055 whole entry, looked up, the tested form may be a part): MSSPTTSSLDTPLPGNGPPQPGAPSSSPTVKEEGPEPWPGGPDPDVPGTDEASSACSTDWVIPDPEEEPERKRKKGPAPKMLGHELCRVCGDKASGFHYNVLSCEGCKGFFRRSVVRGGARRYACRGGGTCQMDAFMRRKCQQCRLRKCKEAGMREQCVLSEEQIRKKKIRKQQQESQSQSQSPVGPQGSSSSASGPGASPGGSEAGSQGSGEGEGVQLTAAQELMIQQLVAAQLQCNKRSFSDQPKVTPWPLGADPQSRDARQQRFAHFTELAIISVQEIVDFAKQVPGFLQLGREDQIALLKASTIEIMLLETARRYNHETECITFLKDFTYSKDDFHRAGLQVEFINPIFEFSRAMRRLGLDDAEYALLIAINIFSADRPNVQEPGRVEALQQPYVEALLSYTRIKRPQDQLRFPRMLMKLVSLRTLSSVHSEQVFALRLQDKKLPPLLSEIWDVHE
Chain of Oxysterols receptor LXR-alpha (Homo sapiens) (Q13133 whole entry, looked up, the tested form may be a part): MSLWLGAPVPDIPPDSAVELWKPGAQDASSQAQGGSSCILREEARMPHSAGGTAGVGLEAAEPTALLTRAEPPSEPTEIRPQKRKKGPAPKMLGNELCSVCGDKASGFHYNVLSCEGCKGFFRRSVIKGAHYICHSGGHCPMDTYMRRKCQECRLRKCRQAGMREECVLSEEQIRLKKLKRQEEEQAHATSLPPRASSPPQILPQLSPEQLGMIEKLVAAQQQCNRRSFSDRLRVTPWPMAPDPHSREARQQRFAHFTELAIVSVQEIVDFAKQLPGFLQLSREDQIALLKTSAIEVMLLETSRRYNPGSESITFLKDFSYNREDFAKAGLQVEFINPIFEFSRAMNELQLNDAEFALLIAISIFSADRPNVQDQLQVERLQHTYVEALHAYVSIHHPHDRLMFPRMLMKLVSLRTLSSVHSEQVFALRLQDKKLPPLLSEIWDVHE
Chain of Hepatocyte nuclear factor 4-alpha (Homo sapiens) (P41235 whole entry, looked up): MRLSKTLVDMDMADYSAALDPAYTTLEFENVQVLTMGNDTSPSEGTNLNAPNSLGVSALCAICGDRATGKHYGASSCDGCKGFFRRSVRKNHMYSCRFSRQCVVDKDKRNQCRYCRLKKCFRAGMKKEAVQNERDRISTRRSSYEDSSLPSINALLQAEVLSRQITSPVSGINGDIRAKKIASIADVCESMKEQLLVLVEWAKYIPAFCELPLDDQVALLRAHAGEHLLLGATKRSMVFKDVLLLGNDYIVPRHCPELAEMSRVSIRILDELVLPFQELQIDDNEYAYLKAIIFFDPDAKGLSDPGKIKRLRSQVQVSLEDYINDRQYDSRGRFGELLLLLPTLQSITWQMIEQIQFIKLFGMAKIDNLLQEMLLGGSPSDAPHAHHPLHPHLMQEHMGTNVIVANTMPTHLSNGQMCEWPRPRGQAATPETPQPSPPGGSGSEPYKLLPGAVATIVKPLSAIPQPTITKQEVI
Chain of Glucocorticoid receptor (Homo sapiens) (P04150 whole entry, looked up, the tested form may be a part): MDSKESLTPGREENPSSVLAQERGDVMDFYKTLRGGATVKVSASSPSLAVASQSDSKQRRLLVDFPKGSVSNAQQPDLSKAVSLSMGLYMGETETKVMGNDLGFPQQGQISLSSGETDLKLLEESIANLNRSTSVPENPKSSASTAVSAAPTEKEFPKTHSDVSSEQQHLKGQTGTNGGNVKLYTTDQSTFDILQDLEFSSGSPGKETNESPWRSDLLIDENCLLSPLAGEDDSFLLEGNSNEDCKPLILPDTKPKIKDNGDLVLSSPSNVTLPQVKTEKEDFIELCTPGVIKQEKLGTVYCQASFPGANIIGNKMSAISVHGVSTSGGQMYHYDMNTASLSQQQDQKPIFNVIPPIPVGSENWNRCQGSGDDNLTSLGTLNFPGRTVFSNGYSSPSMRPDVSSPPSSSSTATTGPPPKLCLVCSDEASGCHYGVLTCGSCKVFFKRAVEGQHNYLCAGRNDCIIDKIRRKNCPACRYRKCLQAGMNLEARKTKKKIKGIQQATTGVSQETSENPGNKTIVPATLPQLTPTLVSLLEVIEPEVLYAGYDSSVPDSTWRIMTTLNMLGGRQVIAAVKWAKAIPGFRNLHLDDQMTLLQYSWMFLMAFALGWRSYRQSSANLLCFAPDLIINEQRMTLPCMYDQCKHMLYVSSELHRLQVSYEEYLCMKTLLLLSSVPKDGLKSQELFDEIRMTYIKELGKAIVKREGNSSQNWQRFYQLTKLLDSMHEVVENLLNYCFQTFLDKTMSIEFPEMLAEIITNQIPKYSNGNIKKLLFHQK

SMILES | outcome [1] | outcome [2] | outcome [3] | outcome [4] | outcome [5] | outcome [6] | outcome [7] | outcome [8] | outcome [9] | outcome [10] | outcome [11] | outcome [12] | outcome [13] | outcome [14] | outcome [15] | outcome [16] | outcome [17] | AC50 [7] | AC50 [5] | outcome [18]
CCCCCCO | inactive | inactive | inactive | inactive | inactive | inactive | inactive | inactive | inactive | inactive | inactive |  |  |  |  |  |  |  |  | 
c1ccc(-c2nc3ccccc3[nH]2)cc1 | inactive | inactive | inactive | inactive | inactive |  | inactive | inactive | inactive | inactive |  | inactive | inactive | inactive | inactive | inactive |  |  |  | 
CCCCCCCCCCCCc1ccc(O)cc1 | inactive | inactive | inactive | inactive |  | inactive |  |  | inactive | inactive | inactive | inactive | inactive | inactive | inactive |  | inactive | 15.1 µM (active) |  | 
CC1CCC(=O)C1=O (stereo not drawn) | inactive | inactive | inactive | inactive | inactive |  |  |  |  | inactive |  | inactive | inactive |  |  |  | inactive |  |  | 
CC(C)(C)NC(=O)[C@H]1CC[C@H]2[C@@H]3CC[C@H]4NC(=O)C=C[C@]4(C)[C@H]3CC[C@]12C | inactive | inactive | inactive | inactive |  | inactive |  |  | inactive |  | inactive |  | inactive | inactive | inactive | inactive | inactive |  |  | 
CC(C)CC(=O)OCc1ccccc1 | inactive | inactive | inactive | inactive | inactive | inactive |  | inactive | inactive | inactive | inactive |  |  |  |  |  |  |  |  | 
C1CNCCN1 | inactive | inactive | inactive | inactive | inactive | inactive |  |  | inactive |  | inactive | inactive |  |  |  | inactive |  |  |  | 
C=CC(C)(CCC=C(C)C)OC(=O)C=Cc1ccccc1 (stereo not drawn) | inactive | inactive | inactive | inactive |  | inactive | inactive |  | inactive |  | inactive |  |  | inactive |  |  |  |  | 7.3 µM (active) | 
NC(=O)Nc1ccccc1 | inactive | inactive | inactive | inactive |  | inactive |  | inactive |  |  | inactive |  |  |  |  |  | inactive |  |  | inactive
CCCCC(C=O)CC (stereo not drawn) | inactive | inactive | inactive | inactive |  | inactive |  | inactive |  | inactive | inactive | inactive | inactive | inactive |  | inactive | inactive |  |  | 
COc1cc(C)ccc1O | inactive | inactive | inactive | inactive | inactive | inactive |  |  | inactive |  | inactive |  | inactive |  | inactive | inactive |  |  |  | 
COc1nccnc1CC(C)C | inactive | inactive | inactive | inactive |  | inactive | inactive |  | inactive |  | inactive | inactive |  |  |  |  |  |  |  | inactive
